Data on 35 compounds can be found in PubChem BioAssay.

This assay in a line: probe aCHRDL2 binding to arrayed compounds – biochemical, biotinylated probe, 635/667 nm fluorescence, primary screen (AID 1100). As to conditions: small-molecule microarray, higher = more signal.
For `Cc1ccccc1C(O)C1C=CC2C(=O)N(C)C(=O)C2N1Nc1ccccc1` (stereo not given), the composite z-score was found to be 1.07.

As to `COc1cc(CO)ccc1OC(C)=O`, the composite z-score is -0.526.

`CC(=CC1CCCCC1)[C@@H](NC(=O)c1ccc(C(F)(F)F)cc1)c1ccc(-c2ccccc2)cc1` yielded a composite z-score of 0.848.

The compound `COc1ccc([Si](C)(C)[C@H]2[C@H](CCn3cc([C@H](O)c4ccccc4)nn3)O[C@@]3(C(=O)N(Cc4cccc(N5CCC5=O)c4)c4ccccc43)[C@@H]2C)cc1` registered a composite z-score of -0.206.

In the case of `CCCC[C@H]1OB(O)C[C@H]2C1=C(C)C[C@H]1C(=O)N(Cc3ccccc3)C(=O)[C@H]12`, the composite z-score is -0.665.

With `CC(C)NC(=O)[C@@H]1c2ccccc2C(=O)N(Cc2ccccc2)[C@H]1c1ccc(CO)cc1`, the composite z-score worked out at 1.11.

Compound `[N-]=[N+]=NCc1ccccc1C[C@]1(C(=O)NCC(O)CO)N=C(c2ccc(OCCCO)cc2)O[C@H]1c1ccccc1N=[N+]=[N-]` (stereo not given in full) registered a composite z-score of 1.1.

In turn, `C=CCC(OC(C)=O)[C@@H]1[C@@H](N(Cc2ccc(-c3ccccc3)cc2)C(=O)Cc2ccc(F)cc2)c2cc(OCCCO)ccc2N1C(=O)c1ccc2ccccc2n1` (stereo not given in full) yielded a composite z-score of 0.531.

`CO[C@H]1O[C@H](CO)[C@@H](OC(=O)Nc2ccc(Oc3ccccc3)cc2)[C@H](OC(=O)Nc2ccccc2)[C@H]1OC(=O)Nc1ccccc1`: the composite z-score was 0.766.

Regarding `CC(C)C(O)C1C=CC2C(=O)N(c3ccccc3)C(=O)C2N1Nc1ccc(C#N)cc1` (stereo not given), the composite z-score was found to be 1.26.

Compound `CC(C)c1ccc(NN2C(C(O)c3c(F)cccc3Cl)C=CC3C(=O)N(c4ccccc4)C(=O)C32)cc1` (stereo not given) displayed a composite z-score of 1.13.

The compound `O=C(NCc1ccccc1)[C@]1(CCS(=O)(=O)c2ccccc2)N=C(c2ccc(OCCCO)cc2)O[C@@H]1c1ccccc1` registered a composite z-score of 0.264.

With `COc1ccc([Si](C)(C)[C@H]2[C@H](CCn3cc(CCO)nn3)O[C@@]3(C(=O)N(Cc4ccc(N5CCOC5=O)cc4)c4ccccc43)[C@@H]2C)cc1`, the composite z-score came out at 0.236.

The compound `COCCOC(=O)N1C(=O)[C@@]2(c3cc(C#CC4=CCCCC4)ccc31)[C@H](C(=O)N1CCc3cc(OC)c(OC)cc3C1)[C@H]1C(=O)O[C@H](c3ccccc3)[C@H](c3ccccc3)N1[C@@H]2c1ccccc1OCCO` had a composite z-score of 0.185.

In turn, `Cc1ccccc1C(O)C1C=CC2C(=O)N(C)C(=O)C2N1N1CCCCC1` (stereo not given) returned a composite z-score of 0.906.

Compound `CCCCC(O)C1C=CC2C(=O)N(C3CCCCC3)C(=O)C2N1Nc1ccc(OC)cc1` (stereo not given) returned a composite z-score of 0.948.

Take `O=C(CCN1CCOCC1)c1cccc(O)c1`: the composite z-score is -0.399.

Turning to `C=C(COC)C(=O)CC[C@@H](OC(=O)c1cccnc1)c1ccc(CO)o1`, the composite z-score was -0.237.

`O=C1c2ccccc2[C@@]2(Cc3ccccc3N(Cc3ccccc3)C2=O)[C@H](c2ccc(CO)cc2)N1C1CCCCC1` returned a composite z-score of -0.292.

With `Cc1ccc(S[C@]2(C(=O)NC3CC3)CC(=O)N(C3CCCCC3)[C@@H]2c2ccc(CO)cc2I)cc1`, the composite z-score worked out at 0.259.

Compound `CCOC(=O)C[C@H]1[C@H](OC(=O)c2ccccc2-c2ccccc2)[C@@H](NC(=O)c2ccc3ccccc3c2)c2cc(OCCCO)ccc2N1C(=O)c1ccc2ccccc2n1` showed a composite z-score of -0.154.

In the case of `C[C@H]1NC(=O)[C@H](Cc2ccccc2)NC(=O)[C@@]23C(=O)N[C@@H](Cc4ccccc4)C2[C@H](C)[C@@]2(C)O[C@H]2C3/C=C/C/C=C\CNC1=O` (stereo not given in full), the composite z-score was -0.471.

With `COC(=O)C(CC#Cc1ccc2c(c1)[C@]1(C(=O)N2)[C@H](C(=O)NC[C@H](O)c2ccccc2)[C@H]2C(=O)O[C@H](c3ccccc3)[C@H](c3ccccc3)N2[C@@H]1c1ccc(OCCO)cc1)C(=O)OC`, the composite z-score is 0.0724.

`COC(=O)[C@]1(Cc2ccccc2N=[N+]=[N-])N=C(c2ccc(OCCCO)cc2)O[C@@H]1c1ccccc1N=[N+]=[N-]` returned a composite z-score of 0.191.

The compound `COCCOC(=O)N1C(=O)[C@@]2(c3cc(C#CCCO)ccc31)[C@H](C(=O)NC[C@H](O)c1ccccc1)[C@H]1C(=O)O[C@H](c3ccccc3)[C@H](c3ccccc3)N1[C@@H]2c1ccc(O)cc1` yielded a composite z-score of 0.146.

`C=CCC(OC(C)=O)[C@@H]1[C@@H](N(Cc2cccc3ccccc23)C(=O)c2cccc3ccccc23)c2cc(OCCCO)ccc2N1C(=O)c1ccc2ccccc2n1` (stereo not given in full) gave a composite z-score of 0.181.

`O=C1C2C=CC(C(O)c3ccc(B(O)O)cc3)N(Nc3ccccc3)C2C(=O)N1c1ccccc1` (stereo not given) returned a composite z-score of 0.634.

`C=C[C@H](COC(C)=O)N(Cc1ccc(OC(C)=O)c(OC)c1)S(=O)(=O)c1ccc(Br)cc1` came in with a composite z-score of 0.612.

On to `CC(C)Cc1ccc(CN2CC[C@@H](NS(=O)(=O)c3ccccc3)C2)cc1`, for which the composite z-score is -0.747.

Compound `O=C1OCC=C[C@H]2OC34C=CCN(c5ccc6ccccc6c5)C(=O)[C@H]3N(CCCO)C(=O)[C@@H]4[C@@H]12` (stereo not given in full) registered a composite z-score of 0.899.

`[N-]=[N+]=NCc1ccccc1C[C@]1(C(=O)O)N=C(c2ccc(OCCCO)cc2)O[C@H]1c1ccccc1CN=[N+]=[N-]`: the composite z-score is 1.01.

Turning to `COCCOC(=O)N1C(=O)[C@@]2(c3cc(C#CCC(C(=O)OC)C(=O)OC)ccc31)[C@H](c1ccccc1OCCO)N1[C@H](c3ccccc3)[C@H](c3ccccc3)OC(=O)[C@H]1[C@@H]2C(N)=O`, the composite z-score was found to be 0.188.

Consider `COCC1=C2[C@@H](CCc3ccccc3)OB(O)C[C@@H]2[C@@H]2C(=O)N(Cc3ccccc3)C(=O)[C@@H]2C1`, for which the composite z-score was -0.188.

Compound `CC(C)NC(=O)[C@@H]1c2ccccc2C(=O)N(Cc2ccccc2Cl)[C@H]1c1ccc(CO)cc1` gave a composite z-score of 0.448.

Compound `COc1cc2c(cc1OC)CN(C(=O)[C@@H]1[C@H]3C(=O)O[C@H](c4ccccc4)[C@H](c4ccccc4)N3[C@H](c3ccccc3OCCO)[C@@]13C(=O)Nc1ccc(C#CCNC(N)=O)cc13)CC2` gave a composite z-score of 0.281.
